Measured values as given in the supplement of paper PMC9262897, “Low-cost anti-mycobacterial drug discovery using engineered E. coli” (Nature Communications, 2022).
Where a name gives a salt, the structure may show the parent alone. ± gives the standard deviation of the averaged measurements.

Key:
Assay in all cases: growth (OD600 after 10 h); higher = more growth (less inhibition)
[1] = tested on: E. coli TESEC Alr+ wild-type control; settings: compound 0.1 mM; raw OD600 reference: median of DMSO wells 0.241, cell-free background 0.041
Description: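 TESEC Mtb Alr E. coli, or the Alr+ wild-type control, in 384-well plates with Prestwick library compounds at 0.1 mM and 1% DMSO, across arabinose induction levels of 1E3 to 1E7 nM. Growth is read as OD600 after 10 h at 37 °C in triplicate biological replicates.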

E. coli TESEC Mtb Asd = settings: compound 0.1 mM
Description: (§1)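 TESEC E. coli strains in which the native enzyme is deleted and replaced by arabinose-inducible Mtb Asd, DapB, CysH or TrpD, each grown in its selective medium. Strains were screened against the Prestwick library at 0.1 mM and 1% DMSO in 384-well format at low and high arabinose induction. Growth is read as OD600 after 10 h in triplicate.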

E. coli TESEC Mtb DapB = settings: compound 0.1 mM
Description: as §1

E. coli TESEC Mtb Alr = settings: compound 0.1 mM
Description: (§2)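 TESEC Mtb Alr E. coli (ΔaraC ΔtolC ΔentC Δalr ΔdadX, arabinose-inducible Mtb Alr) or the Alr+ wild-type control strain, grown in defined M9-fructose medium without D-alanine in 96-well plates with Prestwick library compounds at 0.1 mM and 1% DMSO. Low Alr induction is 0.1 µM arabinose and high induction is 10 mM arabinose.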

[2] = tested on: E. coli TESEC Alr+ wild-type control; settings: compound 0.1 mM; raw OD600 reference: median of DMSO wells 0.49, cell-free background 0.052
Description: as §2

[3] = arabinose induction (level): High, raw OD600 reference: median of DMSO wells 0.331, cell-free background 0.041
[4] = arabinose induction (level): Low, raw OD600 reference: median of DMSO wells 0.417, cell-free background 0.041
[5] = arabinose induction (level): High, raw OD600 reference: median of DMSO wells […], cell-free background 0.041
[6] = arabinose induction (level): Low, raw OD600 reference: median of DMSO wells 0.227, cell-free background 0.041
[7] = arabinose 100 nM, raw OD600 reference: median of DMSO wells 0.413, cell-free background 0.052
[8] = arabinose 10000000 nM, raw OD600 reference: median of DMSO wells […], cell-free background 0.052

Row | Structure (SMILES) | growth [1] | growth (E. coli TESEC Mtb Asd; [3]) | growth (E. coli TESEC Mtb Asd; [4]) | growth (E. coli TESEC Mtb DapB; [5]) | growth (E. coli TESEC Mtb DapB; [6]) | growth (E. coli TESEC Mtb Alr; [7]) | growth (E. coli TESEC Mtb Alr; [8]) | growth [2]
1 | Clc1ccc2c(c1)C(N1CCNCC1)=Nc1ccccc1O2 [Amoxapine] | 0.162 ± 0.0094 | 0.178 ± 0.01 | 0.201 ± 0.0093 | 0.159 ± 0.03 | 0.173 ± 0.041 | 0.396 ± 0.005 | 0.291 ± 0.023 | 
2 | C=C(CC)C(=O)c1ccc(OCC(=O)O)c(Cl)c1Cl [Ethacrynic acid] | 0.0566 ± 0.0011 | 0.171 ± 0.057 | 0.19 ± 0.074 |  |  | 0.376 ± 0.0052 | 0.374 ± 0.017 | 0.374 ± 0.014
3 | CC(=O)OCC(=O)[C@@]12OC3(CCCC3)O[C@@H]1C[C@H]1[C@@H]3CCC4=CC(=O)C=C[C@]4(C)[C@@]3(F)[C@@H](O)C[C@@]12C [Amcinonide] | 0.185 ± 0.011 | 0.451 ± 0.11 | 0.402 ± 0.067 |  |  | 0.4092 ± 0.0021 | 0.304 ± 0.0053 | 
4 | CC(C)(C)NC(=O)[C@@H]1C[C@@H]2CCCC[C@@H]2CN1C[C@@H](O)[C@H](Cc1ccccc1)NC(=O)[C@H](CC(N)=O)NC(=O)c1ccc2ccccc2n1 [Saquinavir mesylate] | 0.072 ± 0.012 | 0.0544 ± 0.0037 | 0.0524 ± 0.001 |  |  | 0.273 ± 0.11 | 0.0539 ± 0.0034 | 0.0807 ± 0.0042
5 | CCCN[C@H]1CCc2nc(N)sc2C1 [Pramipexole dihydrochloride] | 0.237 ± 0.0095 | 0.262 ± 0.068 | 0.334 ± 0.02 | 0.174 ± 0.013 | 0.209 ± 0.013 | 0.406 ± 0.013 | 0.363 ± 0.012 | 
6 | CCN(CC)C(=O)Nc1ccc(OCC(O)CNC(C)(C)C)c(C(C)=O)c1 (stereo not given) [Celiprolol HCl] | 0.215 ± 0.0023 | 0.245 ± 0.048 | 0.341 ± 0.089 | 0.192 ± 0.009 | 0.264 ± 0.058 | 0.421 ± 0.0097 | 0.356 ± 0.014 | 
7 | O=C(O)Cc1cc(I)c(Oc2ccc(O)c(I)c2)c(I)c1 [Tiratricol, 3,3',5-triiodothyroacetic acid] | 0.0409 ± 0.00083 | 0.057 ± 0.0056 | 0.06 ± 0.0072 | 0.0676 ± 0.0044 | 0.108 ± 0.09 | 0.167 ± 0.087 | 0.05437 ± 0.00015 | 
8 | Cc1ccccc1C(OCCN(C)C)c1ccccc1 (stereo not given) [Orphenadrine hydrochloride] | 0.208 ± 0.013 | 0.18 ± 0.015 | 0.383 ± 0.063 | 0.19 ± 0.0094 | 0.241 ± 0.021 | 0.412 ± 0.013 | 0.321 ± 0.029 | 
9 | CO[C@H]1/C=C/O[C@@]2(C)Oc3c(C)c(O)c4c(O)c(c(/C=N/N5CCN(C6CCCC6)CC5)c(O)c4c3C2=O)NC(=O)/C(C)=C\C=C\[C@H](C)[C@H](O)[C@@H](C)[C@@H](O)[C@@H](C)[C@H](OC(C)=O)[C@@H]1C [Rifapentine] | 0.0433 ± 0.00049 | 0.0584 ± 0.0025 | 0.0547 ± 0.0039 |  |  | 0.0847 ± 0.014 | 0.0548 ± 0.0062 | 0.05153 ± 0.00031
10 | C[C@H](CCC(=O)O)[C@H]1CC[C@H]2[C@@H]3[C@H](O)C[C@@H]4C[C@H](O)CC[C@]4(C)[C@H]3CC[C@]12C [Chenodiol] | 0.247 ± 0.0086 | 0.216 ± 0.071 | 0.289 ± 0.049 | 0.168 ± 0.026 | 0.179 ± 0.0059 | 0.392 ± 0.0058 | 0.209 ± 0.02 | 
11 | CC(NCCC(c1ccccc1)c1ccccc1)c1ccccc1 (stereo not given) [Fendiline hydrochloride] | 0.03973 ± 0.00035 | 0.0469 ± 0.0006 | 0.04653 ± 0.00025 |  |  | 0.4097 ± 0.0034 | 0.0578 ± 0.0028 | 0.0558 ± 0.011
12 | NS(=O)(=O)c1cc2c(cc1Cl)NC(CC1CCCC1)NS2(=O)=O (stereo not given) [Cyclopenthiazide] | 0.236 ± 0.0074 | 0.377 ± 0.063 | 0.314 ± 0.053 | 0.212 ± 0.0077 | 0.214 ± 0.0079 | 0.375 ± 0.011 | 0.356 ± 0.0061 | 
13 | CN(Cc1cnc2nc(N)nc(N)c2n1)c1ccc(C(=O)N[C@@H](CCC(=O)O)C(=O)O)cc1 [Methotrexate] | 0.225 ± 0.0067 | 0.24 ± 0.055 | 0.359 ± 0.022 |  |  | 0.277 ± 0.14 | 0.126 ± 0.0066 | 0.102 ± 0.0015
14 | Clc1ccc(COC(Cn2ccnc2)c2ccc(Cl)cc2Cl)cc1 (stereo not given) [Econazole nitrate] | 0.0521 ± 0.0032 | 0.0469 ± 0.00075 | 0.04693 ± 0.00042 |  |  | 0.059 ± 0.0077 | 0.0553 ± 0.0037 | 0.056 ± 0.002
15 | CCCNCC(O)COc1ccccc1C(=O)CCc1ccccc1 (stereo not given) [Propafenone hydrochloride] | 0.201 ± 0.0092 | 0.144 ± 0.007 | 0.345 ± 0.02 |  |  | 0.412 ± 0.009 | 0.285 ± 0.0058 | 
16 | CC(CN(C)C)C(C)(O)Cc1ccc(Cl)cc1 (stereo not given) [Clobutinol hydrochloride] | 0.221 ± 0.0026 | 0.222 ± 0.015 | 0.353 ± 0.1 |  |  | 0.405 ± 0.0082 | 0.3421 ± 0.0029 | 0.588 ± 0.083
17 | CC(C)NC[C@@H](O)COc1ccc(CC(N)=O)cc1 [(R)-(+)-Atenolol] | 0.255 ± 0.004 | 0.485 ± 0.012 | 0.442 ± 0.033 |  |  | 0.405 ± 0.019 | 0.342 ± 0.012 | 0.546 ± 0.038
18 | CCN(CC)CCOC(=O)c1ccc(N)cc1 [Procaine hydrochloride] | 0.254 ± 0.0063 | 0.339 ± 0.035 | 0.384 ± 0.038 | 0.203 ± 0.026 | 0.251 ± 0.046 | 0.412 ± 0.0056 | 0.259 ± 0.17 | 
19 | CC(C)[C@H](N)C(=O)OCCOCn1cnc2c(=O)nc(N)[nH]c21 [Valacyclovir hydrochloride] | 0.243 ± 0.0038 | 0.258 ± 0.006 | 0.365 ± 0.054 |  |  | 0.408 ± 0.0084 | 0.369 ± 0.0047 | 
20 | C=CC1=C(C(=O)O)N2C(=O)[C@@H](NC(=O)/C(=N\O)c3csc(N)n3)[C@H]2SC1 [Cefdinir] | 0.0391 ± 0.00064 | 0.0771 ± 0.0071 | 0.0475 ± 0.00091 |  |  | 0.0463 ± 0.00075 | 0.0569 ± 0.0017 | 
21 | NNc1nncc2ccccc12 [Hydralazine hydrochloride] | 0.142 ± 0.0062 | 0.206 ± 0.017 | 0.25 ± 0.021 |  |  | 0.404 ± 0.0077 | 0.304 ± 0.018 | 0.448 ± 0.049
